Where “and” joins values, the source holds several entries; their conditions need not be identical. Equal values may be shown once. Calls of active or inactive are those of the source.
What was measured:
[1] = system: Plasmodium falciparum Sir2 (PF13_0152, Sir2A); experiment: Plasmodium falciparum Sir2A binding compounds – biochemical, small-molecule microarray, 635 nm fluorescence, primary screen (AID 1098); conditions: fluorescence 635 nm, higher = more signal;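 also: score merges spot fluorescence intensity with its signal-to-noise ratio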
[2] = probe aDKK1 binding to arrayed compounds – biochemical, biotinylated probe, 635/667 nm fluorescence, primary screen (AID 1099); conditions: small-molecule microarray, higher = more signal;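 also: score merges 667nm spot fluorescence with signal to noise across triplicate slides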
[3] = probe aCHRDL2 binding to arrayed compounds – biochemical, biotinylated probe, 635/667 nm fluorescence, primary screen (AID 1100); conditions: small-molecule microarray, higher = more signal
[4] = change in splice reporter luminescence, either direction, cell-based, HEK293, spliceosome inhibition project, primary screen (AID 1101); conditions: HEK293 splicing luciferase reporter, 24 h, higher = more signal, called active from +8 up or from −8 down;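 also: HEK293 cells carrying a splicing-competent luciferase reporter gene; test concentration not given here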
[5] = target: Fibroblast growth factor 10 (Homo sapiens) (UniProt O15520); experiment: compounds binding fibroblast growth factor 10 – biochemical, small-molecule microarray, 635 nm fluorescence, primary screen (AID 1102); conditions: FGF10 binding, fluorescence 635 nm, higher = more signal
Sequence of Fibroblast growth factor 10 (Homo sapiens) (O15520 whole entry, looked up): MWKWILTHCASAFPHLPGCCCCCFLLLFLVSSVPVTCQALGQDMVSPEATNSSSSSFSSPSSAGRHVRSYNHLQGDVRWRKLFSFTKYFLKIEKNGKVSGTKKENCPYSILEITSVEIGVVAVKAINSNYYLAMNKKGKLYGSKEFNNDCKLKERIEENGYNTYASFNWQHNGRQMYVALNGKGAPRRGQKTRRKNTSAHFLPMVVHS

[6] = system: glycogen synthase kinase-3 (GSK3A per assay name; protocol says GSK3B); experiment: compounds binding glycogen synthase kinase-3 – biochemical, small-molecule microarray, 635 nm fluorescence, GSK3A, primary screen (AID 1103); conditions: fluorescence 635 nm, higher = more signal; also: the record names both GSK3A and GSK3B
[7] = target: Epidermal growth factor receptor (Homo sapiens) (UniProt P00533); experiment: compounds binding epidermal growth factor receptor – biochemical, small-molecule microarray, 635 nm fluorescence, primary screen (AID 1104); conditions: EGFR binding, higher = more signal;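 also: score merges 667 nm emission intensity with spot signal to noise over triplicate slides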
Sequence of Epidermal growth factor receptor (Homo sapiens) (P00533 whole entry, looked up): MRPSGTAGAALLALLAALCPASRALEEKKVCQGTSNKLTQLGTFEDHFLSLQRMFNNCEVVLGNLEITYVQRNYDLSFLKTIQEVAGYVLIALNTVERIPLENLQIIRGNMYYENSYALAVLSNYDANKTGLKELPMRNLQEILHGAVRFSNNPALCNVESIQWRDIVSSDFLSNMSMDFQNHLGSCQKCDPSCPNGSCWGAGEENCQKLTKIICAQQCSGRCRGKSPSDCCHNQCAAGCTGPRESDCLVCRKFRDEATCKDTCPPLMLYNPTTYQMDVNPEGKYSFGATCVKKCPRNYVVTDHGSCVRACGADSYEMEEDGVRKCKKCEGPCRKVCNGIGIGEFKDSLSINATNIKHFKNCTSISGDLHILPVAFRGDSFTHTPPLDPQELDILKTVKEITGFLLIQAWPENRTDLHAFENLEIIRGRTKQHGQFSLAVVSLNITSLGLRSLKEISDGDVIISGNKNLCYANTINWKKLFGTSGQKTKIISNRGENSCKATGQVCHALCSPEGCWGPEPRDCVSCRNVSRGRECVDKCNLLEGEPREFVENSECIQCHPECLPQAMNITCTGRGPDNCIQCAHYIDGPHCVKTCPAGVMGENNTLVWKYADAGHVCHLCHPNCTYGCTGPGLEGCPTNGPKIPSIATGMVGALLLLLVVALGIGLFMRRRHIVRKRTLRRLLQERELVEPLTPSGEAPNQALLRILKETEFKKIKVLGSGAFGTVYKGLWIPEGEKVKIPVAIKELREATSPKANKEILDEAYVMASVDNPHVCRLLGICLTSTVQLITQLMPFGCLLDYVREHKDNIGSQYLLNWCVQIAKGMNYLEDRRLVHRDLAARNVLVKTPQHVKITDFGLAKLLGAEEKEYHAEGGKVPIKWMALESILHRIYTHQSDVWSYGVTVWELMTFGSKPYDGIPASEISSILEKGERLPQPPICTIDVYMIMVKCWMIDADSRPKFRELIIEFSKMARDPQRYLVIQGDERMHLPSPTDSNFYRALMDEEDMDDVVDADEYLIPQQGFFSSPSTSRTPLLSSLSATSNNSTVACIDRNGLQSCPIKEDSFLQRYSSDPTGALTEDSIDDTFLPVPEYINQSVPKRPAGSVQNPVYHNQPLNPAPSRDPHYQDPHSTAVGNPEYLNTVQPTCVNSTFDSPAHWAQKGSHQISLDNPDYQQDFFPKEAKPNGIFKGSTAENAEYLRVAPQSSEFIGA

[8] = target: Follistatin-related protein 3 (Homo sapiens) (UniProt O95633); experiment: compounds binding follistatin-related protein 3 – biochemical, small-molecule microarray, 635 nm fluorescence, primary screen (AID 1105); conditions: FSTL3 binding, higher = more signal;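 also: score merges emission near 667 nm and signal to noise per printed spot across three slides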
Sequence of Follistatin-related protein 3 (Homo sapiens) (O95633 whole entry, looked up): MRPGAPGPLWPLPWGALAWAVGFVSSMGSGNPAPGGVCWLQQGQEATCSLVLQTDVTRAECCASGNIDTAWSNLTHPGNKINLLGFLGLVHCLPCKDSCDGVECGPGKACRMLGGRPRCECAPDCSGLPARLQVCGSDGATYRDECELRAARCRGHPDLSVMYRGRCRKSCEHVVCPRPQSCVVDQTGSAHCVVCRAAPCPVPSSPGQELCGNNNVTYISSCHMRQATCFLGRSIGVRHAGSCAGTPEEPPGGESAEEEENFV

[9] = target: Dickkopf-related protein 1 (Homo sapiens) (UniProt O94907); experiment: small molecules binding DKK1 protein – biochemical, small-molecule microarray, 635 nm fluorescence scan, primary screen (AID 1106); conditions: higher = more signal;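 also: score merges emission near 667 nm with signal to noise over three replicate slides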
Sequence of Dickkopf-related protein 1 (Homo sapiens) (O94907 whole entry, looked up): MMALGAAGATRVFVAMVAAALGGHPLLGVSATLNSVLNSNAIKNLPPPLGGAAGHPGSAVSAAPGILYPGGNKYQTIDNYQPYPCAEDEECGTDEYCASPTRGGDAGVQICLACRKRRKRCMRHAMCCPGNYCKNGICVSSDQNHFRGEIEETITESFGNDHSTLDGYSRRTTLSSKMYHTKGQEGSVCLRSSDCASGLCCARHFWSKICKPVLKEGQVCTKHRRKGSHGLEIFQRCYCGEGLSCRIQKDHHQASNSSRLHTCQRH

[10] = system: Inhibin beta A chain (activin A); experiment: small molecules binding activin A – biochemical, small-molecule microarray, 635 nm fluorescence scan, primary screen (AID 1107); conditions: INHBA, higher = more signal;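 also: mouse activin A protein probed at 4.33 µg/mL on printed slides; score merges bound-protein fluorescence near 667 nm with spot signal-to-noise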
[11] = system: Human papillomavirus type 1a protein E7 (residues 44-93); experiment: small molecules binding HPV E7 44-93 – biochemical, small-molecule microarray, residues 44-93, 635 nm fluorescence, primary screen (AID 1108); conditions: fluorescence 635 nm, higher = more signal;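 also: E7 fragment applied at 1 µg/mL in TBST for 1 h at 4 C; score combines spot fluorescence with its signal to noise ratio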
[12] = hepatitis C replication reporter changes, two-sided – Huh7 cells, luciferase reporter, HCV replication inhibitor project, primary screen (AID 1109); conditions: Huh7 HCV replicon luciferase reporter, 48 h; higher = more signal;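 also: huh7 hepatoma cells harbouring a luciferase neomycin HCV replicon reporter; luciferase luminescence as measure of HCV replicon replication; test concentration not given here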
[13] = target: Left-right determination factor 2 (Homo sapiens) (UniProt O00292); experiment: small molecules binding LEFTY2 protein – biochemical, small-molecule microarray, 635 nm fluorescence scan, primary screen (AID 1110); conditions: higher = more signal
Sequence of Left-right determination factor 2 (Homo sapiens) (O00292 whole entry, looked up): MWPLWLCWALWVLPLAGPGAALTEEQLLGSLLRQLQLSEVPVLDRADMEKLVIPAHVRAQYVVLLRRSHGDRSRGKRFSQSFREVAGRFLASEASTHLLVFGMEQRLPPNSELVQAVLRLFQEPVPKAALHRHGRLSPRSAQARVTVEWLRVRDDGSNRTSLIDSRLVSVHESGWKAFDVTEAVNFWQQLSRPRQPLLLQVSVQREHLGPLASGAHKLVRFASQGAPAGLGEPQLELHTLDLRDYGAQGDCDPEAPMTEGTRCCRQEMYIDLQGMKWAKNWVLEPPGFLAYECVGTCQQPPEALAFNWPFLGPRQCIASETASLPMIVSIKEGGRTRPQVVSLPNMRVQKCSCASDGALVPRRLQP

[14] = target: Calmodulin-1 (Homo sapiens) (UniProt P0DP23); experiment: small molecules binding calmodulin-1 with EGTA – biochemical, small-molecule microarray, Cy5-labelled CALM1, profiling panel (AID 1111); conditions: Cy5-CALM1 binding fluorescence, higher = more signal;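 also: labelled calmodulin applied in Tris saline Tween buffer holding calcium plus EGTA and DTT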
[15] = target: Calmodulin-1 (Homo sapiens) (UniProt P0DP23); experiment: small molecules binding Ca-loaded calmodulin-1 – biochemical, small-molecule microarray, Cy5-labelled CALM1, plus calcium, artefact control for SMM control-protein annotation, profiling panel (AID 1112); conditions: Cy5-CALM1 binding fluorescence, higher = more signal;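 also: score merges spot fluorescence with signal to noise from triplicate slides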
[16] = probe aWnt5a binding to arrayed compounds – biochemical, biotinylated probe, 635/667 nm fluorescence, primary screen (AID 1113); conditions: small-molecule microarray, higher = more signal;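 also: score merges 667 nm fluorescence intensity with signal-to-noise per printed feature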
[17] = probe aShh binding to arrayed compounds – biochemical, biotinylated probe, 635/667 nm fluorescence, primary screen (AID 1114); conditions: small-molecule microarray, higher = more signal;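 also: probe is biotin-labelled aShh protein from a stem cell growth factor screen; measures binding of labelled protein to compounds printed on the slide; score merges feature fluorescence at 667 nm with signal-to-noise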
[18] = probe aNog binding to arrayed compounds – biochemical, biotinylated probe, 635/667 nm fluorescence, primary screen (AID 1115); conditions: small-molecule microarray, higher = more signal;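 also: probe is biotinylated aNog protein used at 0.15 µg/mL for 1 h at 4 C; z-score combines 667 nm fluorescence of each spot with its signal to noise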
[19] = target: Torsin-1A-interacting protein 1 (Homo sapiens) (UniProt Q5JTV8); experiment: compound microarray binding of lysate hLAP1 – cell lysate, small-molecule microarray, COS7 lysate, 635/667 nm fluorescence, primary screen (AID 1116); conditions: 635 nm fluorescence, higher = more signal
Sequence of Torsin-1A-interacting protein 1 (Homo sapiens) (Q5JTV8 whole entry, looked up): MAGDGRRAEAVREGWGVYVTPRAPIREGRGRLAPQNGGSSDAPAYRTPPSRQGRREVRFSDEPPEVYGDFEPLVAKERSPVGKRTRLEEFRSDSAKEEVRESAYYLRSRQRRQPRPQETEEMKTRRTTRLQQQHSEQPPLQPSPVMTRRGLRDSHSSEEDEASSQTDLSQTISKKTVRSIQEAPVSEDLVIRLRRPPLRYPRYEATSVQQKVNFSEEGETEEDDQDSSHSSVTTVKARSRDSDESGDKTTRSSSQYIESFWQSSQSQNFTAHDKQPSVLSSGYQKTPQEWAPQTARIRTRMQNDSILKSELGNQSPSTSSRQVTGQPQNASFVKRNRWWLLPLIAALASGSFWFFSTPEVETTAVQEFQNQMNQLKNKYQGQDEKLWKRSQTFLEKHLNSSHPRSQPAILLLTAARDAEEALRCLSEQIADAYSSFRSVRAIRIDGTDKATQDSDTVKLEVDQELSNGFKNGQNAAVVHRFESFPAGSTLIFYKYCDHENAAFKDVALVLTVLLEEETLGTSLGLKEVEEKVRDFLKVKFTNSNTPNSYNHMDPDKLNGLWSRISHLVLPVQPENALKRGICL

[20] = target: Alpha-bungarotoxin (Bungarus multicinctus) (UniProt P60615); experiment: compounds binding labelled alpha-BTX control protein – biochemical, small-molecule microarray, Alexa647 label, 635/667 nm fluorescence, artefact control for SMM control protein annotation, profiling panel (AID 1117); conditions: alpha-BTX-A647 binding fluorescence, higher = more signal
Sequence of Alpha-bungarotoxin (Bungarus multicinctus) (P60615 whole entry, looked up): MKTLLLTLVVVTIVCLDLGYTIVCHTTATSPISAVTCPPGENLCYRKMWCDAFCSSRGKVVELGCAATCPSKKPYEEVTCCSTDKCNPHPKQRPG

SMILES | composite z-score [1] | composite z-score [2] | composite z-score [3] | z-score [4] | composite z-score [5] | composite z-score [6] | composite z-score [7] | composite z-score [8] | composite z-score [9] | composite z-score [10] | composite z-score [11] | z-score [12] | composite z-score [13] | composite z-score [14] | composite z-score [15] | composite z-score [16] | composite z-score [17] | composite z-score [18] | composite z-score [19] | composite z-score [20]
CC(C)CON=C1C[C@@H](O)[C@@H](O)[C@@H]2[C@@H]3C(=O)N(c4cccc(Oc5ccccc5)c4)C(=O)[C@@H]3CC[C@H]12 | 0.0512 | -0.354 | -0.712 | -0.00485 (inactive) | 0.357 | 0.278 | 0.338 | 0.571 | 0.661 | -0.15 | 0.529 | 0.802 | 0.432 | 0.401 | -0.201 | -0.0269 | -0.0553 | -0.5 | 0.357 | 0.162
CC(C)N1CC=CC23O[C@@H]4C=CCCOC(=O)C4[C@H]2C(=O)N(C(C)CO)[C@@H]3C1=O (stereo not given in full) | 0.966 and -0.2 | 0.802 and -0.0438 | 1 and 0.404 | -1.6 (inactive) and -1.03 (inactive) | -0.858 and -0.457 | -0.132 and -0.547 | -1.71 and -0.693 | -1.66 and -0.676 | -2.56 and -0.647 | 0.644 and 1.35 | 0.163 and -0.9 | 0.179 and -0.144 | -1.4 and -1.42 | -0.302 and -0.271 | 0.269 and 0.224 | -0.26 and -0.152 | -0.138 and 0.0305 | 0.111 and -0.0784 | 1.62 and 0.0015 | -0.712 and -1.74
CC(CO)N1C(=O)[C@@H]2C3C(=O)OCCC=C[C@H]3OC23C=CCN(CCN2CCOCC2)C(=O)[C@@H]13 (stereo not given in full) | 0.53 and 0.55 | -0.278 and 0.0598 | -0.389 and 0.466 | 0.388 (inactive) and -0.153 (inactive) | -0.131 and -0.0694 | -0.496 and 0.65 | -0.51 and -0.235 | -0.0214 and -0.166 | 0.0325 and -0.442 | 0.621 and 1.59 | -1.05 and 0.497 | -0.38 and -0.851 | -0.346 and 0.398 | -0.0612 and -0.561 | -0.75 and -1.03 | -0.0981 and -0.13 | 0.0278 and 0.214 | 0.199 and -0.0161 | -0.71 and 1.48 | -0.106 and -0.0808
CC(CO)N1C(=O)[C@@H]2C3C(=O)OCCC=C[C@H]3OC23C=CCN(c2ccc4ccccc4c2)C(=O)[C@@H]13 (stereo not given in full) | 0.971 and 0.0013 | 0.0565 and -0.627 | 0.691 and -0.64 | 0.132 (inactive) and 0.555 (inactive) | -0.773 and -0.238 | -0.236 and -0.0124 | -1.06 and -0.897 | -0.352 and 0.329 | -1.6 and -0.929 | 0.665 and 0.142 | 1.24 and -0.698 | -0.466 and -0.213 | -1.21 and 0.0157 | -0.482 and -1.21 | 0.0293 and -1.1 | -0.203 and -0.183 | 0.0141 and -0.824 | 0.304 and -0.61 | 2.61 and 1.05 | -0.69 and -0.343
C=C[C@H](OC)[C@@H](O)c1ccc(OCCO)cc1 | 0.972 and 1.8 | -0.458 and -0.428 | 0.915 and 0.789 | -0.957 (inactive) and -0.233 (inactive) | -1.07 and -0.623 | -1.69 and -0.885 | -2.13 and -1.16 | -1.95 and -1.72 | -1.55 and -0.654 | -0.731 and -1.25 | -1.76 and -0.748 | -0.142 and 1.09 | -1.51 and -1.36 | -1.51 and -0.219 | -0.045 and -0.319 | -0.262 and -0.213 | -0.276 and -0.221 | -0.674 and -0.402 | 0.376 and -0.199 | -1.55 and -1.04
Cc1ccc(S(=O)(=O)N[C@H]2COC(=O)[C@@H](C)COC(=O)[C@H](C)NC(=O)CC=C[C@H]2C)cc1 | 0.163 | -0.45 | -0.972 | 0.00442 (inactive) | 0.752 | 0.393 | 0.554 | 0.804 | 0.881 | -0.108 | -0.799 | -0.128 | 0.715 | -0.82 | -0.994 | 0.027 | 0.0538 | -0.234 | 1.09 | -0.458
C=CCN(C(=O)C1N(C(C)(C)CO)C(=O)C2C(C(=O)O)C3C=CC21O3)c1ccc(OC)cc1 (stereo not given) | -0.138 and 0.012 | 0.0931 and -0.0192 | 1.23 and 1.02 | -1.01 (inactive) and 0.0922 (inactive) | -0.966 and -2.03 | -0.751 and -1.28 | -1.84 and -1.43 | -2.02 and -2.33 | -4.14 and -3.71 | -1.01 and -5.89 | -0.391 and -1.24 | 1.82 and -0.0108 | -2 and -4.13 | -0.547 and -0.928 | 0.455 and -0.116 | -0.256 and -0.116 | 0.0611 and -0.283 | 0.265 and -0.0827 | 1.86 and -0.125 | -2.34 and -2.48
C[C@@H]1CC[C@@H](C(=O)O)N[C@H]1c1ccc(-c2ccco2)cc1 | 1.04 | -0.187 | -0.826 | 0.0295 (inactive) | 0.614 | 0.722 | 0.946 | 1.44 | 0.951 | 0.805 | -1.68 | -0.305 | 0.88 | -0.547 | -1.3 | -0.096 | -0.299 | 0.0023 | 0.195 | 0.0848
CC[C@@H]1C(Sc2ccccc2)C(C(=O)O)[C@H](c2ccc(C)cc2)N1S(=O)(=O)c1ccc(C)cc1 (stereo not given in full) | 1.68 and 1.07 | 0.46 and -0.127 | 0.731 and 0.46 | -0.0623 (inactive) and -0.895 (inactive) | 0.617 and 0.881 | 0.414 and 1.14 | -0.233 and 0.267 | 0.437 and 0.874 | -0.72 and 0.0831 | 0.653 and 0.302 | 1.1 and 1.34 | -0.17 and -0.556 | -0.311 and 0.047 | 1.98 and 1.65 | 0.345 and 0.527 | 0.138 and 0.155 | 0.108 and 0.116 | 0.942 and 0.002 | 1.06 and 1.19 | 0.836 and 1.14
COC(=O)C1=C(C)N(Cc2ccccc2)C2=C3C(=O)N(c4ccccc4)C(=O)[C@@H]3[C@@](O)(C(=O)OC)C(=O)N2[C@@H]1c1ccccc1 | -0.0191 and 0.501 | -0.0254 and -0.186 | -0.914 and -0.616 | 0.0988 (inactive) and -2.38 (inactive) | 1.17 and 0.553 | 0.387 and 0.542 | 0.566 and 0.369 | 0.802 and 0.527 | 0.603 and 0.58 | -0.042 and -0.581 | -0.996 and 0.49 | -0.0822 and -0.147 | 0.269 and 0.49 | -0.101 and -0.0398 | -0.65 and -0.381 | -0.124 and -0.0405 | 0.151 and 0.318 | 0.0954 and -0.43 | 0.792 and 1.32 | 0.231 and 1.87

— PubChem BioAssay
